Source: PubChem BioAssay
SMN2 splice enh – increases expression of the SMN2 splice variant; Potency, µM (titrated, usually from 46.1 µM), for inactives: top-dose activity change, positive = activation, hits mostly activators; AID 1458; 210,000 tested, 2.8% active; HEK293 SMN2-luciferase splicing reporter, luminescence, 30-36 h; also: % of control where 0% means no effect; nearly all actives have a fitted effect of over 55% in size
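HEK293 cells carry an SMN2 […]–luciferase reporter in which exon 7 inclusion puts luciferase in frame. Cells were plated 10-12 h before compound addition, then incubated 30-36 h at 37C. ONE-Glo luminescence was read; sodium butyrate at 4.5 mM final served as control.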
KinaseGlo FLuc – Kinase-Glo luciferase inhibition (counter-screen). Kinase-Glo luciferase, ATP luminescence, 8 min. 200,000 tested, 0.28% active. Q27757. Potency, µM (titrated, usually from 38.3 µM), inactives show top-dose activity change, negative = inhibition, hits mostly inhibitors; also: % is scaled to controls: 0 for no effect and ±100 for the full control effect; nearly all actives have a fitted effect of over 60% in size
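Light output from Kinase-Glo luciferase with luciferin and 10 uM ATP in 50 mM imidazole pH 7.2, KCl, MgCl2, Tween 20, BSA; compound pin-delivered, 8-min ambient incubation, then luminescence read.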
NPC1 prom act – activators of NPC1 promoter; Huh7 NPC1 promoter luciferase reporter, 24 h; Potency, µM (doses to about 9.22 µM), for the others: at the top dose activation, hits mostly activators; 320,000 tested, 2.4% active; AID 485313; also: % of control where 0% means no effect; nearly all actives have a fitted effect of over 60% in size
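Luciferase expression driven by the NPC1 promoter was measured in stably transfected Huh7 cells after a 24 h compound incubation, using a luciferase reagent and a luminescence read.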
Rab9 promoter act – Rab9 promoter activation; Potency, µM (highest dose often 9.22 µM), for the others: at the highest dose activation, negative = inhibition, actives largely listed as activators; Huh7 Rab9 promoter-luciferase reporter, luminescence, 24 h; AID 485297; 320,000 tested, 2.8% active; also: % of control where 0% means no effect; nearly all actives have a fitted effect of over 60% in size
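Luminescence read-out: Huh7 cells stably expressing Rab9-luciferase, treated 24 h with compound at 37 °C, then lysed with luciferase reagent for 10 min at ambient before reading.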
FLuc counter – firefly luciferase modulation, counter-screen for miR-21 project; Potency, µM (highest dose often 57.5 µM), without a hit: top-dose activity change, negative = inhibition, usual class: inhibitors; 360,000 tested, 6.9% active; P08659; purified FLuc, Km substrates, luminescence inhibition;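 also: plate controls were vehicle for no effect and reference inhibitor for full effect; nearly all actives have a fitted effect of over 55% in size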
Target sequence (P08659 whole entry, looked up): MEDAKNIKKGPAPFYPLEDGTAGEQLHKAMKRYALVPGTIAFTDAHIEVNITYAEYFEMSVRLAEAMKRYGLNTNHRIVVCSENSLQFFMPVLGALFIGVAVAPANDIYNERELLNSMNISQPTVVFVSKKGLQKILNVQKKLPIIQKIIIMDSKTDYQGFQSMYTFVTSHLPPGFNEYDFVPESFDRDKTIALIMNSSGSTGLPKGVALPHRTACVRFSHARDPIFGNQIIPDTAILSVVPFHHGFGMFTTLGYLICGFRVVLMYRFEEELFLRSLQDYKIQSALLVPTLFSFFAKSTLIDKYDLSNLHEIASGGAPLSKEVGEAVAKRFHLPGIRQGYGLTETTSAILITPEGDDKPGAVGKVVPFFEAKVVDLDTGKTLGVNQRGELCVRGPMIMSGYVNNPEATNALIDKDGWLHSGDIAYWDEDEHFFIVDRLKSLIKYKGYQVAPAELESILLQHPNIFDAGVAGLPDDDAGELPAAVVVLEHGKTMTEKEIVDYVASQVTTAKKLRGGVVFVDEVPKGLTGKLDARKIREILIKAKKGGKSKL
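Purified P. pyralis luciferase (10nM final) with 10uM D-luciferin and 10uM ATP (Km levels) in 50mM Tris acetate pH 7.5, 10mM Mg acetate, 0.01% Tween-20, 0.05% BSA; qHTS 6-point titration, ~60 µM downward; luminescence read.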
* = called active by the depositor; [ ] = dose if it differs, or a comment. A selection: hits, their analogues and other compounds. The true share with any hit is near 7.3%. Calls follow the shape of the dose curve; as a rule, active = well fitted curve in the direction sought with a large enough effect; inconclusive = small, poorly fitted or top-dose-only effect, or another doubt; inactive = no such curve, though single readings can be large; an effect the other way counts as inactive or inconclusive. Potency is read from the fitted curve at half-maximal effect.

Results for O=C(CN1C(=O)COc2ccc(S(=O)(=O)N3CCOCC3)cc21)Nc1ccc(F)c(Cl)c1 ?
FLuc counter: -9%

Results for CCC(=O)Oc1ccc2c(c1)O/C(=C\c1ccco1)C2=O ?
NPC1 prom act: 1%; Rab9 promoter act: 12%; FLuc counter: 3.4µM*

How did O=C(Nc1ccc2c(c1)OCCO2)c1cnc2n(c1=O)CCS2 do in these assays?
SMN2 splice enh: 20µM*; KinaseGlo FLuc: -3%; NPC1 prom act: 2.5µM*; Rab9 promoter act: 2µM*; FLuc counter: 9.5µM*

Results for O=C(Nc1nc(-c2ccc3ccccc3c2)cs1)c1ccc(N2C(=O)CCC2=O)cc1 ?
SMN2 splice enh: -22%; KinaseGlo FLuc: 0%; NPC1 prom act: -10%; Rab9 promoter act: -10%; FLuc counter: -3%

What do the screens show for `Cc1nc(N2CCOCC2)c2nc(-c3ccccc3)n(CCCN(C)C)c2n1`?
SMN2 splice enh: -2%; KinaseGlo FLuc: -3%

How did CCCCCc1ccc(-c2ccc(/C=C/C(=O)O)cc2)nc1 do in these assays?
SMN2 splice enh: -35%; KinaseGlo FLuc: -2%; NPC1 prom act: inconclusive; Rab9 promoter act: inconclusive; FLuc counter: 0.38µM*

How did Cc1ccc(NC(=O)c2cc3cccc([N+](=O)[O-])c3[nH]2)cc1 do in these assays?
NPC1 prom act: 3.2µM*; Rab9 promoter act: 1.3µM*; FLuc counter: 2.4µM*

What do the screens show for `COc1ccc(Cl)cc1-c1nc(-c2ccc(NC(=O)c3cccs3)cc2)no1`?
SMN2 splice enh: 3%; KinaseGlo FLuc: -5%; NPC1 prom act: 14%; Rab9 promoter act: inconclusive; FLuc counter: 15µM*

What do the screens show for `CN(c1ccc(O)cc1)c1nc(-c2ccccc2)cs1`?
SMN2 splice enh: inconclusive; KinaseGlo FLuc: 0%; NPC1 prom act: 2.2µM*; Rab9 promoter act: inconclusive; FLuc counter: inconclusive

How did COc1ccc(CCNC(=O)c2n[nH]c3ccccc23)cc1 do in these assays?
SMN2 splice enh: 24%; KinaseGlo FLuc: 0%; NPC1 prom act: 17%; Rab9 promoter act: 21%; FLuc counter: 21µM*

How did O=C(NCCCc1ccccc1)c1ccc([N+](=O)[O-])cc1Cl do in these assays?
NPC1 prom act: inconclusive; Rab9 promoter act: inconclusive; FLuc counter: 8.5µM*

How did CCc1ccccc1NC(=O)CN1CCCN(Cc2cc(C)ccc2C)S1(=O)=O do in these assays?
FLuc counter: -3%

Results for O=C(Nc1ccccc1Cl)c1cccc(NC(=O)C2CCCC2)c1 ?
NPC1 prom act: 3%; Rab9 promoter act: 0%; FLuc counter: -7%

How did Nc1nonc1C(=O)OCC(=O)c1ccc(Cl)cc1 do in these assays?
SMN2 splice enh: -11%; KinaseGlo FLuc: 4%; NPC1 prom act: -3%; Rab9 promoter act: -3%; FLuc counter: 2%

Results for Cc1ccc(OCC(=O)N/N=C/c2cn(C)c3ccccc23)cc1 ?
NPC1 prom act: 3%; Rab9 promoter act: 11%; FLuc counter: 11µM*

How did CC(C)(C)C(=O)Nc1ccc(C(=O)Nc2cccnc2)cc1 do in these assays?
SMN2 splice enh: inconclusive; KinaseGlo FLuc: 0%; NPC1 prom act: inconclusive; Rab9 promoter act: 4µM*; FLuc counter: 21µM*

What do the screens show for `Cc1nnc(NC(=O)c2ccc3ccccc3c2)o1`?
SMN2 splice enh: -13%; KinaseGlo FLuc: -4%; NPC1 prom act: 4%; Rab9 promoter act: 11%; FLuc counter: 24µM*

What do the screens show for `COc1ccc(C(=O)COC(=O)CCC(=O)Nc2ccc(C(C)=O)cc2)cc1`?
NPC1 prom act: 27%; Rab9 promoter act: 27%; FLuc counter: inconclusive

Results for Cc1ccc(N/N=C2\CCS(=O)(=O)c3sccc32)cc1 ?
SMN2 splice enh: -2%; KinaseGlo FLuc: -1%; NPC1 prom act: 5%; Rab9 promoter act: -1%; FLuc counter: 17µM*

How did COc1ccc(N2CC(C(=O)NC3CCCCC3)CC2=O)cc1 (stereo not given) do in these assays?
NPC1 prom act: 1%; Rab9 promoter act: -1%; FLuc counter: 0%

Results for CCCCc1nc2cc(C(=O)N3CCCC(OCCC)C3)ccc2o1 (stereo not given) ?
NPC1 prom act: inconclusive; Rab9 promoter act: inconclusive; FLuc counter: 17µM*

How did COc1ccc(CNC(=O)c2cc3sccc3n2C)cc1 do in these assays?
SMN2 splice enh: -26%; FLuc counter: -16%

What do the screens show for `O=C(CSc1ccc(Cl)cc1)N1CCOCC1`?
SMN2 splice enh: 6%; KinaseGlo FLuc: 2%; NPC1 prom act: 2%; Rab9 promoter act: 25%; FLuc counter: 3%[2.3 µM]

How did CCc1ccccc1NS(=O)(=O)c1cc2c(cc1C)n(C)c(=O)c(=O)n2C do in these assays?
NPC1 prom act: -1%; Rab9 promoter act: -1%; FLuc counter: -1%

What do the screens show for `COc1ccc(/C=N/N=C2/SCC(=O)N2Cc2ccccc2)cc1`?
NPC1 prom act: 3.5µM*; Rab9 promoter act: 1.3µM*; FLuc counter: 4.8µM*

What do the screens show for `Cc1cccc(NC(=O)CSc2ncc(-c3ccc(Br)cc3)[nH]2)c1`?
SMN2 splice enh: -62%; FLuc counter: -4%

How did COc1ccc(OC)c(Nc2ncnc3c2cnn3-c2ccc(C)cc2)c1 do in these assays?
FLuc counter: -15%

Results for Cc1ccc(C)c(N(C)C(=O)c2cc3c(s2)-c2ccccc2OC3)c1 ?
SMN2 splice enh: -2%; FLuc counter: -19%

How did O=[N+]([O-])c1cccc(-c2cn3ccccc3n2)c1 do in these assays?
KinaseGlo FLuc: -5%; NPC1 prom act: -4%; Rab9 promoter act: -3%; FLuc counter: -1%

How did COc1ccc2nc(N3C(=O)CC(C(C)c4ccccc4)C3=O)sc2c1 (stereo not given) do in these assays?
NPC1 prom act: 0%; Rab9 promoter act: 0%; FLuc counter: 21µM*

Results for Cn1cccc1C(=O)N/N=C/c1c(Cl)cccc1Cl ?
NPC1 prom act: 2.5µM*; Rab9 promoter act: 2.8µM*; FLuc counter: 11µM*

How did COc1ccc(-c2[nH]c(-c3ccc(Cl)cc3)nc2SCC(=O)NCC2CCCO2)cc1 (stereo not given) do in these assays?
SMN2 splice enh: -8%; FLuc counter: -4%

What do the screens show for `COc1cc(OC)c(NC(=O)c2cc(CN3CCOCC3)on2)cc1Cl`?
FLuc counter: 0%

How did Cc1cccc(C(=O)Nc2cccc(C(=O)OCc3cc(=O)n4ccsc4n3)c2)c1 do in these assays?
FLuc counter: -7%

Results for O=S(=O)(c1ccccc1)N1CCC2(CCN(c3ncccn3)CC2)CC1 ?
SMN2 splice enh: -42%; KinaseGlo FLuc: -5%

What do the screens show for `O=C1Nc2cc(Cl)c(Cl)cc2N(O)N1c1ccccc1`?
SMN2 splice enh: -2%; KinaseGlo FLuc: 8%; NPC1 prom act: -1%; Rab9 promoter act: -4%; FLuc counter: -16%

Results for COc1cccc(N=Nc2c(N)[nH][nH]c2=O)c1 ?
SMN2 splice enh: 10µM*; KinaseGlo FLuc: -13%; NPC1 prom act: 25%; Rab9 promoter act: 28%; FLuc counter: 15µM*
